# From PubChem
# IL1B NFkB pot – enhances IL-1B driven NFkB nuclear translocation. activation, % at 2 µM. AID 819. 94,000 tested, 0.3% active. HUVEC IL-1B NFkB p65 nuclear translocation imaging;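 active = activation above 40%, about the mean plus 3 SD, also judged a hit on visual image review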;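 also: percent activation is computed from the nuclear over cytoplasmic p65 intensity ratio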
# JNK3 blocker – inhibitors of human JNK3 kinase | 60,000 tested, 0.61% active | AID 746 | P53779 | purified JNK3 kinase activity, HTS | inhibition, % at 8 µM; in the data active = inhibition above about 17%;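 also: 0% = DMSO and 100% = reference inhibitor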
# IL1B cytotox – toxic to HUVEC cells under IL-1B stimulation. 94,000 tested, 0.41% active. AID 845. cell count reduction, % at 2 µM. HUVEC cell count loss, Hoechst imaging, IL-1B stimulated;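 active = cell count reduction more than 3 SD above the screen-wide mean, cut at about 70% in these data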;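 also: normalized per plate to untreated control cells as the no-loss baseline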
# PTK2B oligo ant – blocks oligomerization of human Pyk2 in cells; z-score (the deposit names both 25 µM and 10 µM); Q293 cells, Pyk2 FERM NanoBiT luminescence; active compounds read low; AID 1347419; 99,000 tested, 0.83% active;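 active = Z-score of -3 or lower, scaled per plate to the spread of control and sample wells; inactive = z-score above -3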;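 also: negative z-score means lost luminescence so less FERM oligomerization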
# FAK inh – FAK (human) kinase inhibition | biochemical FAK kinase activity assay | 97,000 tested, 0.84% active | Q05397 | inhibition, %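 (tested at 7 µM)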;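 also: 0% = DMSO and 100% = reference compound high control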
# IL1B NFkB inh – blocks IL-1B driven NFkB nuclear translocation in HUVEC cells; HUVEC IL-1B NFkB p65 nuclear translocation imaging; inhibition, % at 2 µM; AID 796; 94,000 tested, 0.43% active;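 active = inhibition above about 30% together with a positive call from visual inspection of the well image, limit read from the data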;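 also: nuclear over cytoplasmic p65 intensity ratio measured by imaging; 0% = IL-1B stimulated DMSO wells and 100% = unstimulated DMSO wells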
# FAK inh conf – confirmation of human focal adhesion kinase (FAK) inhibitors | FAK kinase biochemical inhibition assay | AID 794 | inhibition, % at 7 µM | shares compounds with FAK inh | 750 tested, 28% active
# Numbers without * were called inactive; · = no result given. Most compounds without a hit are left out; they make up all but 2.4% or so of the library. Rule as the data show it, unless noted: active = inhibition above about 19%; inactive = the rest.
SMILES,IL1B NFkB pot,JNK3 blocker,IL1B cytotox,PTK2B oligo ant,FAK inh,IL1B NFkB inh,FAK inh conf
COc1ccc(C(=O)c2sc3nc(-c4ccccc4)ccc3c2N)cc1OC,0,·,-81,1.3,59*,0,34*
O/N=C1/CCSc2ccccc21,10,3,-34,0.34,-3,-10,·
COc1ccccc1-n1cnnc1SCC(=O)c1ccc[nH]1,13,8,-18,1.9,-1,-13,·
CC(C)Sc1nc2c(c(=O)[nH]c(=O)n2C)n1C,1,-3,29,1.1,-1,-1,·
Cc1cc(OCC(=O)Nc2ccc(N3CCN(C(=O)c4ccco4)CC3)cc2)cc(C)c1Cl,12,·,-14,-0.4,69*,-12,22*
O=C(NC1(O)C(=O)c2ccccc2C1=O)c1ccccc1,-10,0,-4,0.11,22*,10,7
O=C(CCNS(=O)(=O)c1cccs1)Nc1nccs1,8,·,-10,-0.22,83*,-8,-1
CCOC(=O)c1cccc(NS(=O)(=O)c2c(C)[nH]c(=O)[nH]c2=O)c1,32,-6,-27,1.9,21*,-32,4
COc1ccccc1NC(=O)Cn1nnc(-c2ccccc2NC(=O)c2cccs2)n1,0,-2,11,-1.2,21*,0,13
O=C(O)CCCC(=O)Nc1ccc(C(=O)N2CCCCC2)cc1,-3,-6,-20,-0.58,-3,3,·
O=C1Cn2c(nc3ccccc32)N1c1cccc(C(F)(F)F)c1,8,·,-8,-0.33,2,-8,·
COc1ccc(-c2ccc3c(N)c(C(=O)c4ccc(OC)c(OC)c4)sc3n2)cc1,-6,·,-15,-0.2,35*,6,25*
CC(C)(C)NC(=O)NC(=O)COC(=O)C1=COCCO1,-9,·,6,0.51,0,9,·
O=C(O)CCS(=O)(=O)c1nc(-c2cccs2)cc(C(F)(F)F)n1,5,·,-9,0.55,2,-5,·
COc1cccc(CN2CC(O)=C(c3nc(-c4ccc(Cl)cc4)cs3)C2=N)c1,5,·,13,-1.2,32*,-5,26*
CCCCN1CC(O)=C(c2nc(-c3ccc(Cl)cc3)cs2)C1=N,9,·,4,-0.53,32*,-9,12
COc1ccc(NC(=O)C2CC(c3cc(OC)c(OC)c(OC)c3)=NO2)cc1OC (centres undefined),-7,3,-13,-0.42,2,7,·
C[N+]1(CCCCCCC(=O)/C=N/O)CCCCCC1,0,·,3,-0.06,4,0,·
CC(C)c1cc(C(N)=O)c(NC(=O)C2CCC2)s1,-3,10,-33,-1.4,24*,3,11
COc1ccc(NC(C)=O)c2nc(C)c(C)nc12,21,4,-30,-0.44,2,-21,·
CCOc1ncccc1C(=O)NCC1COc2ccccc2O1 (centres undefined),4,10,-11,-0.94,1,-4,·
COc1ccc(C2C(C#N)=C(C)NC3=C2C(=O)c2ccccc23)cc1 (centres undefined),·,4,·,0.41,2,·,·
CCN(CC)CCCN1C(=O)C(O)=C(C(=O)c2ccco2)C1c1cc(OC)ccc1OC (centres undefined),·,7,·,·,·,·,·
O=S(=O)(Nc1nccs1)c1ccc(Cl)cc1,10,·,-13,0.3,2,-10,·
CC(NC(=O)CCSc1nc(-c2ccco2)cc(C(F)(F)F)n1)c1ccccc1 (centres undefined),-13,·,-31,0.47,2,13,·
SMILES,IL1B NFkB pot,JNK3 blocker,IL1B cytotox,PTK2B oligo ant,FAK inh,IL1B NFkB inh,FAK inh conf
CSC1=NCCN1C(=O)c1ccc(S(=O)(=O)N(C)C)cc1,3,-2,3,·,-7,-3,·
CCN1CCN(C(=O)CN(c2ccccc2C)S(C)(=O)=O)CC1,-8,4,-19,-0.04,3,8,·
Nc1ccc2nc(-c3ccc(N)c(Cl)c3)[nH]c2c1,7,·,-18,-1.2,4,-7,·
C=CCn1c(SCC(=O)Nc2cc(C)on2)nc2sc3c(c2c1=O)CCCC3,-23,·,-12,-0.34,0,23,·
CCOC(=O)CC1C(=O)NCCN1C(=O)c1c(F)cccc1F (centres undefined),-2,·,-9,1,0,2,·
O=C(Oc1ccccc1)c1c(Cl)cccc1P(=O)(O)O,4,6,0,0.23,76*,-4,58*
Cc1ccc(C(=O)Nc2cccc(C(=O)O)c2)cc1,6,·,-14,·,-1,-6,·
Cc1ccc2c(n1)sc1c(N)ncnc12,·,5,·,1.2,49*,·,18
CCn1c(=O)c(C(=O)Nc2nc3ccccc3[nH]2)c(O)c2ccccc21,-5,4,-7,-1.3,23*,5,21*
O=C(Nc1ccc(Cl)c(Cl)c1)N1CCSC1c1ccco1 (centres undefined),-3,6,34,0.6,26*,3,17
O=C(c1ccc(COc2ccccc2Br)o1)N1CCCCCC1,-2,0,-13,-1.9,3,2,·
CC(=O)c1cc2c(cc1NC(=O)CN1CCCCCCC1)OCO2,22,·,-13,-1.4,-1,-22,·
CCOc1ccc(N(Cc2cc3cc(OC)ccc3[nH]c2=O)C(=O)C2CCCO2)cc1 (centres undefined),14,-3,-14,-0.36,-9,-14,·
CCN1CCN(c2cc(C)c3cc(NC(=O)c4cncc(Br)c4)ccc3n2)CC1,-6,·,-22,-0.35,26*,6,12
O=C1c2ccccc2C(=O)C1c1ccnc2ccccc12,0,·,16,-0.32,51*,0,34*
Cn1c(=O)cc(SCC(=O)Nc2ccccn2)c2ccccc21,-6,10,-18,·,-13,6,·
Cc1nn(C(=O)c2ccco2)c(C)c1CN1C(=O)c2ccccc2C1=O,-2,-1,1,-0.47,32*,2,8
O=c1[nH]c(Nc2ccccc2)cc2ccccc12,10,-3,3,0.41,38*,-10,35*
CCCNC(=O)CS(=O)Cc1nc(-c2ccccc2C)oc1C (centres undefined),-15,12,8,·,6,15,·
O=c1oc(-c2ccc(Br)o2)nc2ccccc12,18,·,3,-1.4,35*,-18,37*
O=C(/C=C/N1CCOCC1)c1coc2ccccc12,-8,2,-17,1.2,-1,8,·
CCOC(=O)N1CCN(c2ncnc3c2[nH]c2ccc(OC)cc23)CC1,4,-6,8,-0.15,2,-4,·
CCOC(=O)c1cnc2ccc(C)cc2c1Sc1ccccc1,-2,·,-8,-2,22*,2,2
CCOC(=O)c1c(N)sc2c(O)c(Br)ccc12,-3,3,-1,-0.03,19*,4,1
COc1ccc2nc3oc(C(=O)NCc4cccs4)cc3cc2c1,1,9,-16,-0.01,32*,-1,10
